Compound activity: PubChem, National Center for Advancing Translational Sciences (NCATS)
HCMV antiviral – inhibitors of human cytomegalovirus; HFF cells, HCMV-luciferase reporter, 72 h; hits give low values; actives 4.5% (n = 410,000); activity change, negative = inhibition, % at 57.5 µM; AID 1259415; in the data active means activity change below about -60%; inconclusive means no clear call, values can overlap the other calls; inactive means above about -39%
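After 16 h attachment at 37C, HFF cells received test compound and HCMV-luciferase (1 PFU/cell); reporter luminescence read 72 h later, data normalized against buffer-only and known inhibitor Salinomycin.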
Marburg entry inh – blocks Marburg virus binding to or entry into cells; actives 1.8% (n = 300,000); Marburg virus pseudotyped entry inhibition, cell reporter; Potency, µM (series often up to 37.8 µM), for the others: top-dose activity change, negative = inhibition, usual class: inhibitors; calls by dose curve; tested in HEK293 cells; further: potency means the concentration at half of the fitted maximal effect
HCV inh – blocks hepatitis C virus. actives 3.4% (n = 340,000). Huh7.5.1 HCVcc-Cre infection, luciferase reporter, 44 h. Potency, µM (doses to about 41.8 µM), for the others: at the highest dose activity change, negative = inhibition, hits mostly inhibitors. AID 651820; active means well fitted inhibition curve with a large enough effect; inconclusive means small, poorly fitted or top-dose-only effect, or another doubt; inactive means no such curve, though single readings can be large or run the other way; further: potency means the concentration at half of the fitted maximal effect
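Seed cells (1,000/well) for 4 h; treat with compound and infect with HCVcc-Cre, moi about 0.5. Incubate 44 h, then detect luciferase activity.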
LASV entry inh – blocks Lassa virus binding to or entry into cells. Lassa virus pseudotype entry inhibition, cell reporter. Potency, µM (series often up to 37.9 µM), inactives show at the highest dose activity change, negative = inhibition, most hits filed as inhibitors. actives 1.2% (n = 300,000); calls by dose curve; tested in HEK293 cells; further: potency means the concentration at half of the fitted maximal effect; nearly all actives have a fitted effect of over 50% in size
FMDV antiviral – blocks foot and mouth disease virus. FMDV antiviral cell-based qHTS. actives 1.2% (n = 410,000). Potency, µM (top dose mostly 57.9 µM), for inactives: at the top dose activity change, negative = inhibition, actives largely listed as inhibitors; calls by dose curve; tested in HEK293T cells; further: read-out not given here; potency means the concentration at half of the fitted maximal effect; nearly all actives have a fitted effect of over 45% in size
* hit, by the source's call; ? = inconclusive; . = not tested or not shown; [ ] = remark or other dose. Compounds with a hit are over-represented: about 7.9% of the library has one in this group of screens. On the % scale 0 is the no-effect control and ±100 the full control effect.

SMILES | HCMV antiviral | Marburg entry inh | HCV inh | LASV entry inh | FMDV antiviral
O=C(Nc1ccc([N+](=O)[O-])cc1)C(=O)Nc1cccc(C(=O)O)c1 | 0.0 | . | 3.8% | . | 10µM*
Cc1[nH]c2ccc(-c3nnc(SCC(=O)c4ccc(F)cc4)o3)cc2c1C | ? | -22.4% | -21.8% | 9.2µM* | .
CN(CCCNC(=O)Cn1ncc2c([nH]c3ccccc32)c1=O)Cc1ccccc1 | 5.9 | . | . | -8.4%[46.1 µM] | -3.9%
NC(c1csc(Nc2ncccn2)n1)C1CCCCC1 (configuration not stated) | 7.9 | . | . | . | 1.4%
COc1ccc(C(CNC(=O)c2cccc(N(C)C)c2)N2CCCC2)cc1 (configuration not stated) | 86.9 | ? | -6.7% | -11.4% | 8.2%
CC(=O)c1cccc(NC(=O)COc2ccccc2)c1 | 13.6 | -10.6% | 2.8% | ? | 43.3%
COc1ccc(-n2c(C)cc(C(=O)COc3ccc(C)nc3[N+](=O)[O-])c2C)cc1 | -90.0* | -32.6% | ? | -28.2% | ?
O=C(CC1SC(=Nc2ccccc2)N(CCCO)C1=O)Nc1ccc(Cl)cc1 (configuration not stated) | . | ? | -29.4% | ? | 14.1µM*
COc1ccccc1NC(=O)COc1ccc(Br)cc1CO | 26.8 | -6.8% | -5.2% | -15.0% | -18.4%
Cc1ccc(Oc2nc3ccccc3n3cccc23)cc1 | -24.8 | -25.8%[46.1 µM] | 7.94µM* | 3.0% | -25.7%
COc1cccc(C(=O)Nc2nc(-c3nnn(-c4cc(C)ccc4C)c3C)ns2)c1 | -11.6 | . | . | 24.2%[46.1 µM] | ?
c1cncc(Nc2nc(-c3cccnc3)cs2)c1 | -6.4 | 7.7% | ? | 12.5% | 23.4%
O=[N+]([O-])c1c(Nc2cccc(O)c2)cc(Cl)c2nonc12 | -102.0* | ? | ? | ? | 22.4µM*
CCN=C1S/C(=C\c2cc(OCC)c(O)cc2Br)C(=O)N1CC | -9.0 | ? | ? | ? | 31.6µM*
C/C(=N\NC(=O)c1cccc(Br)c1)c1ccccn1 | -102.6* | 4.47µM* | ? | ? | 26.6%
CN1C(=O)N=C2N=CN(C)C2C1=O (configuration not stated) | . | 4.5% | . | . | .
COc1ccc(N/C=C2\C(=O)CCc3c2oc2cc(Cl)c(O)c(Cl)c32)cc1 | -61.9* | . | -7.9% | . | -24.4%
COc1ccc2[nH]c3c(c2c1)CCN1C(=O)C(CC(=O)NC/C=C(\C)CCC=C(C)C)C[C@H](C(=O)N(C(C)C)C(C)C)[C@@]31C (some centres not stated) | -102.9* | -6.2% | 6.31µM* | . | -8.6%
O=CN1CCCN(C(=O)c2cc(NC(=O)c3ccccc3)cc3ncn(C4CCCC4)c23)CC1 | . | . | . | . | 4.9%
CCC(Sc1nnc2c3ccccc3n(CC)c2n1)C(=O)Nc1nnc(C(C)C)s1 (configuration not stated) | -11.3 | 4.0%[46.1 µM] | . | 5.3%[46.1 µM] | -12.3%
COc1ccc(Nc2nnc(-c3ccc(C)c(S(N)(=O)=O)c3)c3ccccc23)cc1 | ? | . | . | -7.5%[46.1 µM] | 90.0%
COCC(=O)Nc1cc(C(=O)N2CCN(c3ccc(Cl)cn3)CC2)c2c(c1)nc(C1CCC1)n2C | . | . | . | . | -10.7%
Cc1ccc(NC(=O)c2cccc(S(=O)(=O)N3CCN(c4ccccc4)CC3)c2)nc1 | -85.2* | ? | 12.6µM* | -0.7% | -24.9%
Cc1cnc(-n2ncc(C(=O)N(C)CCc3ccccn3)c2-c2cccs2)nc1-c1ccc(F)cc1 | . | . | . | . | -14.5%
Cn1c(=O)n(Cc2ccc(Cl)cc2)c(=O)c2c1nc1n2CCN1Cc1ccco1 | -86.3* | -22.8% | 15.8µM* | ? | ?
CCCS(=O)(=O)NCc1c(C)ncc2c1CCN(C(=O)c1ccc3[nH]c4c(c3c1)CCCC4)C2 | . | . | . | . | -12.4%
C[C@@H]1C=CCC(=O)N2[C@H](CC(=O)N[C@@H]1c1ccccc1)C[C@@H](C)[C@@H]2c1ccccc1 | . | -24.0%[14.2 µM] | . | ? | .
Cn1ncc(Oc2ccc([N+](=O)[O-])cc2)c(Cl)c1=O | -90.8* | 9.8%[46.1 µM] | -7.6% | 0.2% | 0.6%
